Results from the supplement of paper PMC6555819.

Experiments:
Experiment in all cases: PBM binding z-score (relative to random genomic background probes); higher = stronger binding; sequences stand for … in GC…GCGATTGACAGCGTAGAATGAAGG
[1] = test system: FXR:RXRa (NR concentration 270 nM, RXRa partner concentration 90 nM)
Procedure, shortened: (§1)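 Ligand-free nuclear receptor dimers were applied to custom Agilent 4×180K protein-binding microarrays whose double-stranded probes carried direct-repeat seeds, single-nucleotide variants, half-site ablations and random human genomic background sequences in 34-nt variable regions. Incubation lasted 1 h. Binding z-scores were computed against the random background probes from regression-normalized fluorescence.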

[2] = test system: LXRa:RXRa (NR concentration 270 nM, RXRa partner concentration 90 nM)
Procedure, shortened: as §1

[3] = test system: LXRa homodimer (NR concentration 270 nM)
Procedure, shortened: as §1

[4] = test system: LXRb:RXRa (NR concentration 270 nM, RXRa partner concentration 90 nM)
Procedure, shortened: as §1

[5] = test system: LXRb homodimer (NR concentration 270 nM)
Procedure, shortened: as §1

[6] = test system: PPARa:RXRa (NR concentration 270 nM, RXRa partner concentration 90 nM)
Procedure, shortened: as §1

[7] = test system: PPARg:RXRa (NR concentration 180 nM, RXRa partner concentration 90 nM)
Procedure, shortened: as §1

[8] = test system: PPARg:RXRa 270nM:90nM, anti-RXR (NR concentration 270 nM, RXRa partner concentration 90 nM)
Procedure, shortened: as §1

[9] = test system: PPARg:RXRa 30nM:10nM, anti-RXR (NR concentration 30 nM, RXRa partner concentration 10 nM)
Procedure, shortened: as §1

[10] = test system: PPARg:RXRa 90nM:30nM, anti-RXR (NR concentration 90 nM, RXRa partner concentration 30 nM)
Procedure, shortened: as §1

**Q.** Which PBM binding z-score [1] does the source give for TCAGAGAGGTGAAGGTAACTCAGGTACGCAGTCG here?
**A.** 1.22

**Q.** And the PBM binding z-score [2]?
**A.** 2.12

**Q.** And the PBM binding z-score [3]?
**A.** -0.198

**Q.** What about the PBM binding z-score [4] of the same sequence?
**A.** 0.909

**Q.** And the PBM binding z-score [5]?
**A.** -0.432

**Q.** What about the PBM binding z-score [6] of the same sequence?
**A.** 2.27

**Q.** What about the PBM binding z-score [7] of the same sequence?
**A.** 1.23

**Q.** And the PBM binding z-score [8]?
**A.** 2.64

**Q.** And the PBM binding z-score [9]?
**A.** 3.84

**Q.** What about the PBM binding z-score [10] of the same sequence?
**A.** 3.09

**Q.** With ATCTCTAGGTACAAGTTCAGTGAATCCCGAGGAT as the sequence, how does the PBM binding z-score [1] read?
**A.** 0.207

**Q.** What about the PBM binding z-score [2] of the same sequence?
**A.** 0.339

**Q.** And the PBM binding z-score [3]?
**A.** 0.332

**Q.** And the PBM binding z-score [4]?
**A.** 0.411

**Q.** What about the PBM binding z-score [5] of the same sequence?
**A.** 0.905

**Q.** What about the PBM binding z-score [6] of the same sequence?
**A.** 2.42

**Q.** What about the PBM binding z-score [7] of the same sequence?
**A.** 3.28

**Q.** And the PBM binding z-score [8]?
**A.** 4.58

**Q.** And the PBM binding z-score [9]?
**A.** 3.23

**Q.** And the PBM binding z-score [10]?
**A.** 4.51

**Q.** CCGACTGGGGCATAAGGTTACCATAAGCCAGCCC was tested. Which PBM binding z-score [1] did it give?
**A.** 0.197

**Q.** And the PBM binding z-score [2]?
**A.** 1.68

**Q.** And the PBM binding z-score [3]?
**A.** -0.354

**Q.** And the PBM binding z-score [4]?
**A.** 0.645

**Q.** What about the PBM binding z-score [5] of the same sequence?
**A.** -1.33

**Q.** What about the PBM binding z-score [6] of the same sequence?
**A.** 1.75

**Q.** And the PBM binding z-score [7]?
**A.** 2.29

**Q.** What about the PBM binding z-score [8] of the same sequence?
**A.** 3.15

**Q.** What about the PBM binding z-score [9] of the same sequence?
**A.** 0.853

**Q.** And the PBM binding z-score [10]?
**A.** 2.5

**Q.** CCAGCTAGGTCAATGGTCAGCTAAAGCAGCTCGC was tested. Which PBM binding z-score [1] did it give?
**A.** 2.92

**Q.** And the PBM binding z-score [2]?
**A.** 2.06

**Q.** What about the PBM binding z-score [3] of the same sequence?
**A.** -0.24

**Q.** And the PBM binding z-score [4]?
**A.** 1.27

**Q.** And the PBM binding z-score [5]?
**A.** -0.685

**Q.** And the PBM binding z-score [6]?
**A.** 3.2

**Q.** And the PBM binding z-score [7]?
**A.** 5.08

**Q.** What about the PBM binding z-score [8] of the same sequence?
**A.** 5.75

**Q.** What about the PBM binding z-score [9] of the same sequence?
**A.** 3.27

**Q.** And the PBM binding z-score [10]?
**A.** 5.34

**Q.** What does the source list for ATATGTAGGTTACATCCGGGTCATTCCGGCTATG?
**A.** PBM binding z-score [1]: 1.93; PBM binding z-score [2]: 4.16; PBM binding z-score [3]: 1.81; PBM binding z-score [4]: 2.68; PBM binding z-score [5]: 0.955; PBM binding z-score [6]: 4.37; PBM binding z-score [7]: 5.96; PBM binding z-score [8]: 5.25; PBM binding z-score [9]: 2.7; PBM binding z-score [10]: 4.37

**Q.** How did the PBM binding z-score [1] turn out when CTCGAAAGGTCGTGCTCAGGTGAATATACCAAAC was run?
**A.** 5.33

**Q.** What about the PBM binding z-score [2] of the same sequence?
**A.** 4.19

**Q.** What about the PBM binding z-score [3] of the same sequence?
**A.** 0.375

**Q.** What about the PBM binding z-score [4] of the same sequence?
**A.** 3.82

**Q.** What about the PBM binding z-score [5] of the same sequence?
**A.** 0.534

**Q.** What about the PBM binding z-score [6] of the same sequence?
**A.** 5.05

**Q.** And the PBM binding z-score [7]?
**A.** 2.81

**Q.** What about the PBM binding z-score [8] of the same sequence?
**A.** 3.84

**Q.** And the PBM binding z-score [9]?
**A.** 1.1

**Q.** What about the PBM binding z-score [10] of the same sequence?
**A.** 2.6

**Q.** What does the source list for ACAGACAGGTGAGTGCAGGTAACTCAGCTGGACG?
**A.** PBM binding z-score [1]: 0.0345; PBM binding z-score [2]: -0.289; PBM binding z-score [3]: -0.365; PBM binding z-score [4]: -0.549; PBM binding z-score [5]: -1.06; PBM binding z-score [6]: -0.0295; PBM binding z-score [7]: 0.62; PBM binding z-score [8]: -0.199; PBM binding z-score [9]: -0.134; PBM binding z-score [10]: -0.571

**Q.** TCATGTAGATCAATAGAGGTTAAGAAAGTGCGCT was tested. Which PBM binding z-score [1] did it give?
**A.** 1.01

**Q.** And the PBM binding z-score [2]?
**A.** 3.41

**Q.** And the PBM binding z-score [3]?
**A.** 0.701

**Q.** And the PBM binding z-score [4]?
**A.** 1.95

**Q.** What about the PBM binding z-score [5] of the same sequence?
**A.** 0.112

**Q.** And the PBM binding z-score [6]?
**A.** 1.83

**Q.** And the PBM binding z-score [7]?
**A.** 0.225

**Q.** What about the PBM binding z-score [8] of the same sequence?
**A.** 1.59

**Q.** What about the PBM binding z-score [9] of the same sequence?
**A.** 3.1

**Q.** What about the PBM binding z-score [10] of the same sequence?
**A.** 1.96

**Q.** Which PBM binding z-score [1] does the source give for ATATGTAGGTAAAGGGTCATTCAGGTTGGTTCGC here?
**A.** 4.11

**Q.** What about the PBM binding z-score [2] of the same sequence?
**A.** 4.04

**Q.** And the PBM binding z-score [3]?
**A.** 2.46

**Q.** And the PBM binding z-score [4]?
**A.** 3.97

**Q.** And the PBM binding z-score [5]?
**A.** 1.17

**Q.** What about the PBM binding z-score [6] of the same sequence?
**A.** 6.53

**Q.** What about the PBM binding z-score [7] of the same sequence?
**A.** 11.1

**Q.** What about the PBM binding z-score [8] of the same sequence?
**A.** 9.65

**Q.** What about the PBM binding z-score [9] of the same sequence?
**A.** 9.28

**Q.** What about the PBM binding z-score [10] of the same sequence?
**A.** 10.5

**Q.** Which PBM binding z-score [1] does the source give for CGGACTGGGGCATAAGGTTACCATAAGCCAGCCC here?
**A.** 0.339

**Q.** And the PBM binding z-score [2]?
**A.** 2.09

**Q.** What about the PBM binding z-score [3] of the same sequence?
**A.** -0.514

**Q.** And the PBM binding z-score [4]?
**A.** 1.11

**Q.** What about the PBM binding z-score [5] of the same sequence?
**A.** -0.487

**Q.** What about the PBM binding z-score [6] of the same sequence?
**A.** 2.78

**Q.** And the PBM binding z-score [7]?
**A.** 4.19

**Q.** What about the PBM binding z-score [8] of the same sequence?
**A.** 4.81

**Q.** What about the PBM binding z-score [9] of the same sequence?
**A.** 2.94

**Q.** And the PBM binding z-score [10]?
**A.** 4.56
